Screening results: PubChem BioAssay, Bradner/Qi Labs at DFCI
CBX7 inh: blocks human CBX7 binding to H3K27me3 peptide; O95931; AlphaScreen His6-CBX7 / biotin-H3K27me3 peptide binding; stronger effect = lower value; normalised signal (fraction of DMSO) (test concentration not listed); hit rate 1.1% among 66,000; in the data active = normalised signal below about 0.5
Target sequence (O95931 whole entry, looked up): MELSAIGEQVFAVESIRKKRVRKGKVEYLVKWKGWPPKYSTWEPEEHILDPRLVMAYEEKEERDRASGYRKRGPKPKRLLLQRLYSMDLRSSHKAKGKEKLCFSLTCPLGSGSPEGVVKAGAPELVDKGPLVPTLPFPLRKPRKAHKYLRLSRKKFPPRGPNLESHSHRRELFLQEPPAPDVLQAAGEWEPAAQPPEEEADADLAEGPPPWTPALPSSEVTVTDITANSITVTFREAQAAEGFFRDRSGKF
Each line names hits and unclear results; the compound was inactive in the other large screens; ! = not confirmed by another sample. The entries come from a sample that favours hits as a whole.

Fc1ccc(C(c2ccc(F)cc2)N2CCN(CCCc3c[nH]c4ccccc34)CC2)cc1	CBX7 inh 0.49
CC(CCc1ccccc1)NC(=O)c1cc2c(s1)-c1ccccc1OC2 (stereo not given)	none
COC(=O)c1nn2c(C(F)(F)F)cc(-c3ccc(C)cc3)nc2c1Cl	none
Cc1ccc(NC(=O)CCc2c(C)nc3cc(-c4cccc(F)c4)nn3c2C)cc1	none
FC(F)(F)c1nc(Nc2cc(Cl)ccc2Cl)sc1-c1ccc(Cl)cc1	none
CCc1cc(-c2n[nH]c(C)c2Oc2ccccc2)c(O)cc1OC	none
c1ccc(-c2nnc(-c3ccccn3)nc2-c2ccccc2)cc1	CBX7 inh 0.05
COc1ccc(OC)c(NC(=O)[C@H](CCS(C)(=O)=O)N2Cc3ccccc3C2=O)c1	none
O=C(c1cc(-c2ccncc2)nc2ccccc12)N1CCN(c2ccccn2)CC1	none
CCn1cnc2cc(NCc3ccc(OC)c(OC)c3)ccc21	none
CN(C(=O)Cc1nc(N)n[nH]1)C1(C(=O)Nc2ccccc2)CCCCC1	CBX7 inh 0.0266
CCCCN(C)S(=O)(=O)c1ccc(C(=O)Nc2nc(-c3ccccn3)cs2)cc1	CBX7 inh 0.0979
O=C(NCc1cccs1)c1cccc2c1C(=O)N(C1CCCCC1)C2	none
CCC1CCCCN1CCCNC(=O)c1cnc(Nc2ccc(F)cc2)c2ccccc12 (stereo not given)	none
CCOC(=O)c1cnc2ccc(OCC)cc2c1Nc1ccc(CC)cc1	none
Cc1ccccc1NC1c2ccccc2C(=O)N1Cc1ccccc1 (stereo not given)	none
c1ccc(-c2nnc(Nc3ccccn3)c3ccccc23)cc1	none
Cc1ccc(S(=O)(=O)N2CCC(C(=O)Nc3ccc(F)cc3)CC2)cc1	none
Cc1cc(=O)n2nc(N3CCC(C(=O)NC4CCCC4)CC3)sc2n1	none
Cc1ccccc1Nc1c(-c2ccccn2)nc2ccc(Br)cn12	none
O=C(CN1C(=O)COc2ccc(S(=O)(=O)N3CCOCC3)cc21)NCc1ccc2c(c1)OCO2	none
O=S(=O)(NCCc1ccc(Cl)cc1)c1cnc[nH]1	none
Cc1noc(/C=C/c2cccs2)c1S(=O)(=O)N1CCCC(C(=O)Nc2nccs2)C1 (stereo not given)	none
c1ccc(C(c2ccccc2)c2nc(-c3cccnc3)no2)cc1	CBX7 inh 0.321
CC(C)n1c(-c2nonc2N)nc2ccccc21	none
Cc1cc(C)cc(Nc2cc(C(=O)NCc3cccnc3)c3ccccc3n2)c1	none
COCCOc1cc([N+](=O)[O-])cc2c1C(=O)Nc1ccccc1O2	none
c1ccc(-c2nnc3sc(-c4ccccn4)nn23)cc1	none
CN1CCN(CCCNC(=O)C2C3C=CC4(CN(Cc5ccccc5Cl)C(=O)C24)O3)CC1 (stereo not given)	none
O=C(c1ccc2c(c1)N(Cc1ccccc1)CCS2)N1CCc2ccccc21	none
COc1ccc(Nc2cc(C(=O)NCCCN3CCCC3)c3ccccc3n2)c(OC)c1	none
Cc1ccc(OCCn2c(C3CC(=O)N(c4cc(C)ccc4C)C3)nc3ccccc32)cc1 (stereo not given)	CBX7 inh 0.494
Cc1cc(C)cc(-c2nc(-c3ccccn3)no2)c1	none
CCN(CC)c1ccc(Nc2nc(-c3c(C)nc4sccn34)cs2)cc1	CBX7 inh 0.104
COc1ccc(CNC(=O)CC2Oc3ccc(Cl)cc3NC2=O)cc1 (stereo not given)	none
CCc1nnc(NC(=O)c2ccc(S(=O)(=O)N(C)c3ccccc3)cc2)o1	none
Cc1ccc(N(C)C(=O)C(NS(=O)(=O)c2ccc3c(c2)CCC(=O)N3)c2ccccc2)cc1 (stereo not given)	none
CCOC(=O)c1cnc2ccc(OCC)cc2c1Nc1ccc2c(c1)OCO2	CBX7 inh 0.42
CCOC(=O)c1cnc2ccc(OC)cc2c1Nc1ccc(C)c(C)c1	none
CC(C)CCNC(=O)C(C)N1C(=O)CC(C)(C)Sc2ccccc21 (stereo not given)	none
O=C(Nc1ccc(S(=O)(=O)Nc2nccs2)cc1)c1ccccc1Br	none
O=S(=O)(Nc1cccc2cccnc12)c1ccccc1O	CBX7 inh 0
NC(=O)COc1ccc(Nc2nnc(-c3ccc(Cl)cc3)c3ccccc23)cc1	none
Nc1n[nH]c(CC(=O)N(Cc2ccccc2)C2(C(=O)Nc3ccccc3)CCCCC2)n1	none
Cc1ccc(-c2nnc(Nc3cccc(O)c3)c3ccccc23)cc1S(=O)(=O)NC(C)(C)C	CBX7 inh 0.402
COc1ccc(CCNC(=O)C2CCN(S(=O)(=O)c3cccc4cccnc34)CC2)cc1OC	none
CCOC(=O)c1cnc2ccc(OCC)cc2c1Nc1ccc2c(c1)OCCO2	none
CCOc1ccccc1NC(=O)CCc1nc2cccnc2n1Cc1ccc(OC)cc1	none
CCn1cnc2cc(NCc3ccncc3)ccc21	none
CCc1cc(-c2n[nH]c(C)c2Oc2ccccc2)c(O)cc1O	CBX7 inh 0.41
CC1CC(C)CN(S(=O)(=O)c2ccc(C(=O)Nc3nc(-c4cccnc4)cs3)cc2)C1 (stereo not given)	none
COc1cc(-c2nc(-c3ccc(C)c(C)c3)c(-c3ccc(C)c(C)c3)[nH]2)cc(OC)c1O	CBX7 inh 0.49
CC(C)(C)c1ccc2c(c1)N(CC(=O)NCCN1CCN(Cc3ccccc3)CC1)C(=O)CO2	none
Cc1ccc(Oc2cc([N+](=O)[O-])cc3c2C(=O)Nc2ccccc2O3)cc1	none
CCCOc1ccc(-c2nc(Oc3ccc(C(=O)OC)cc3)c3ccccc3n2)cc1	none
Clc1ccc(Nc2nc(-c3ccncc3)cs2)cc1	none
CCOC(=O)c1ccc(NC(=O)c2c(NCc3cccs3)sc3c2CCC(C)C3)cc1 (stereo not given)	none
CCOc1ccc(S(=O)(=O)c2cn(Cc3cccc(C)c3)c3ccc(OC)cc3c2=O)cc1	none
CC1CCCCN1CCCNC(=O)CN1C(=O)COc2ccccc21 (stereo not given)	none
Cc1nc2c(C(=O)NCc3ccc(F)cc3)cnn2c(C)c1Cc1ccc(Cl)cc1	none
COc1ccc(NC(=O)C2CCCN(S(=O)(=O)c3c(C)noc3C)C2)cc1 (stereo not given)	none
Cc1ccn2c(NC3CCCC3)c(-c3ccccn3)nc2c1	CBX7 inh 0.431
COCCCNC(=O)CSc1nc(-c2ccc(SC)cc2)[nH]c1-c1ccccc1	none
CCN(c1ccccc1)S(=O)(=O)c1ccc2[nH]cc(C(=O)NC3CCCCCC3)c(=O)c2c1	none
CCC1CCCCN1CCCNC(=O)c1ccc2c(c1)NC(=O)C(C(C)C)N2 (stereo not given)	none
Cc1cccc(N2CCN(C(=O)c3cc(-c4ccncc4)nc4ccccc34)CC2C)c1 (stereo not given)	CBX7 inh 0.41
C(=C/c1ccccc1)/CN1CCN(c2nc(-c3ccccc3)cs2)CC1	none
COc1ccc(-c2nn(C)c3sc(C(=O)NCCCN(C)Cc4ccccc4)cc23)cc1OC	none
CCc1ccccc1Nc1nc(-c2c(C)nc3ncccn23)cs1	none
N#Cc1nc(COc2cccc(Cl)c2)oc1N1CCCCC1	none
Cc1cccc(-c2cc(C(=O)NCc3cn(C)nc3C)c3ccccc3n2)c1	none
CCc1cc(-c2[nH]ncc2Oc2ccccc2)c(O)cc1OC	none
CC(C)Oc1ccc(C(=O)Nc2ccc(-c3nc4ncccc4o3)cc2)cc1	none
Cc1ccc(OCCn2c(C3CC(=O)N(c4cccc(C)c4C)C3)nc3ccccc32)cc1 (stereo not given)	none
CCc1sc(NC(=O)c2c(-c3ccccc3)noc2C)nc1-c1ccccc1	none
CCOc1ccc2nc(N3CCCC(C(=O)NCCCN4CCN(C)CC4)C3)sc2c1 (stereo not given)	CBX7 inh 0.44
CC(=O)N1CCc2cc(S(=O)(=O)NCCN(C)Cc3ccccc3)ccc21	none
CC1CCCCC1NC(=O)c1ccc2c(c1)N(Cc1ccc(F)cc1Cl)C(=O)CS2 (stereo not given)	none
Cc1ccc(C(=O)Nc2sc3c(c2C(=O)N2CCC(C)CC2)CCCC3)cc1	none
O=C(Nc1cccc(F)c1)c1cccnc1Nc1cccc(F)c1	none
C=CCc1ccccc1OCc1nnc(NC(=O)Nc2cccc(Cl)c2)s1	none
CN(C1CCCCC1)S(=O)(=O)c1ccc(C(=O)Nc2nc(-c3ccccn3)cs2)cc1	none
CC(=O)Nc1ccc(C(=O)CSc2n[nH]c(-c3ccncc3)n2)cc1	none
